Laboratory results from PubChem BioAssay (NCI).
This is part of a sample that, as a whole, favours compounds with a hit. Of some 83,000 tested, about 20% had one in any assay.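 Negative percent growth values reflect cell death: -40 means 40% of the cells present at the start died, and -100 means all died.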 Values without a mark were called inactive. Calls of active or inactive are those of the source. How the source made its calls: active means growth percent below 10; inactive means the rest.

Experiments:
Experiment in all cases: NCI-60 one-dose screen, 48 h (100 = growth as untreated, 0 = no growth, -100 = all killed)
Details in all cases: 10 µM
T-47D breast = system: T-47D breast
BT-549 breast = system: BT-549 breast
MDA-MB-435 melanoma = system: MDA-MB-435 melanoma
SW-620 colon = system: SW-620 colon
MCF7 breast = system: MCF7 breast
HCT-116 colon = system: HCT-116 colon
HCC-2998 colon = system: HCC-2998 colon
KM12 colon = system: KM12 colon
MDA-MB-468 breast = system: MDA-MB-468 breast

| SMILES | growth (T-47D breast) | growth (BT-549 breast) | growth (MDA-MB-435 melanoma) | growth (SW-620 colon) | growth (MCF7 breast) | growth (HCT-116 colon) | growth (HCC-2998 colon) | growth (KM12 colon) | growth (MDA-MB-468 breast) |
| --- | --- | --- | --- | --- | --- | --- | --- | --- | --- |
| COc1cc2c3c(n(CCCNC(C)C)c(=O)c2cc1OC)-c1nc2c(cc1C3=O)OCO2 | 43.9% | 49.1% | -86.9% (active) | -62.8% (active) | -89.8% (active) | -60.4% (active) | 65.5% | -90.1% (active) | -9.99% (active) |
| O=C(Cn1nc(-c2ccccc2)ccc1=O)NN1C(=O)c2ccccc2C1=O | 96.2% | 110% | 107% | 115% | 81.7% | 106% | 108% | 103% | 92.3% |
| COc1cccc2nc(Nc3ccc(F)c(NC(=O)c4ccc(CN5CCN(C)CC5)c(C(F)(F)F)c4)c3)ccc12 | 22% | 82.6% | -69.3% (active) | -63% (active) | -61.3% (active) | 1.84% (active) | -94.5% (active) | -22.2% (active) | -48.9% (active) |
| N#Cc1c(NC(=O)c2ccc(C(F)(F)F)cc2)sc2c1CCC(=O)C2 | -36.9% (active) | -80.6% (active) | -41.4% (active) | -63% (active) | -16.9% (active) | -46.3% (active) | -96.7% (active) | -36.3% (active) | -71% (active) |
| N#C/C(=C\c1ccc(N(c2ccccc2)c2ccccc2)cc1)C(N)=O | -26.7% (active) | 69.6% | 92.7% | 45.6% | 6.51% (active) | 14.9% | 73.7% | 78.6% | -91.2% (active) |
| COc1cc2c3c(n(CCCn4ccnc4)c(=O)c2cc1OC)-c1nc2c(cc1C3=O)OCO2 | 21.8% | 29.6% | 52.2% | 37% | 7.42% (active) | 30.4% | 72.2% | 59.6% | -29.8% (active) |
| CCOc1ccc2ncc(C#Cc3cncc(C(=O)Nc4ccc(CN5CCN(C)CC5)c(C(F)(F)F)c4)c3)n2n1 | 71.9% | -60.9% (active) | -74.2% (active) | -62.1% (active) | -63.7% (active) | -48% (active) | -89.3% (active) | -91.1% (active) | -76.1% (active) |
| COc1cc(/C=C/C(=O)c2ccc(NC(=O)CN3C(=O)NC(C)(c4ccccc4)C3=O)cc2)cc(OC)c1OC (configuration not stated) | 33.9% | 10.9% | 7.31% (active) | 8.07% (active) | 2.86% (active) | -69.7% (active) | 10% | -6.47% (active) | -23.1% (active) |
| CC(=O)Nc1ccc(-c2cn(-c3cccc(C(=O)Nc4cc(C(F)(F)F)cc(C(F)(F)F)c4)c3)nn2)cn1 | 33.9% | -39.6% (active) | -34.3% (active) | -31.5% (active) | -25% (active) | 10.6% | -62.1% (active) | -27.6% (active) | -46.5% (active) |
| COc1cc(C2CC(c3ccc(C)cc3)=Nc3c(N)nc(N)nc3N2)ccc1Oc1nc(Nc2ccc(F)cc2)nc(N(C)C)n1 (configuration not stated) | 64.5% | 65.4% | 63.2% | 58.8% | 5.19% (active) | 6.7% (active) | 29.9% | 52% | 15.6% |
| CN1CCN(c2ccc(C(=O)/C=C/c3cc(Br)ccc3F)cc2)CC1 | 59.8% | 59.3% | 1.57% (active) | -25.7% (active) | 2.37% (active) | 1.2% (active) | -63.2% (active) | 8.8% (active) | -13.3% (active) |
| Brc1ccc(N/N=C/c2c[nH]c3ccccc23)nc1 | 25.7% | -2.29% (active) | 30.4% | 20.8% | 9.88% (active) | 6.45% (active) | -1.13% (active) | 0.217% (active) | -35.5% (active) |
| COc1ccc(-c2c(N)c(=O)n(C)c3ccccc23)cc1 | 57.2% | 43% | 59.2% | 65.5% | 24.8% | 37.5% | 81.5% | 64.5% | 50.1% |
| Cc1ccc(-c2nc(Nc3ccc(C)c(S(N)(=O)=O)c3)c3ccccc3n2)cc1 | 84.2% | 104% | 74.6% | 37.2% | 26.2% | 29.5% | 49.5% | 40% | 1.27% (active) |
| O=C(Nc1ccc(OCc2ccccc2)cc1)Nc1ccc(Cl)c(C(F)(F)F)c1 | -2.54% (active) | -15.9% (active) | -1.55% (active) | 13% | 2.34% (active) | 2.43% (active) | 21.4% | 1.83% (active) | -36% (active) |
| Cc1ccc(C(=O)NNC(=O)CSc2nc3ccccc3c(=O)[nH]2)cc1 | 95.8% | 94.2% | 101% | 103% | 92.3% | 107% | 105% | 107% | 84.6% |
| C#CCNC(=O)CCC(=O)OC[C@]12CC[C@@H](C(=C)C)[C@@H]1C1CC[C@@H]3[C@@]4(C)CCCNC(C)(C)[C@@H]4CC[C@@]3(C)[C@]1(C)CC2 (some centres not stated) | 10.9% | 11% | -32.2% (active) | -92.3% (active) | -65.7% (active) | -60.3% (active) | -99.1% (active) | 6.5% (active) | -94.9% (active) |
| O=c1cc(-c2ccccc2)oc2cc(OCCCCNCc3ccccc3)cc(O)c12 | -70.7% (active) | 78.5% | -31.5% (active) | -39.1% (active) | -64.1% (active) | -73.7% (active) | -96.7% (active) | 23.8% | -28.2% (active) |
| Cc1ccc(NC(=O)NCn2c(=O)[nH]c3ccccc3c2=O)cc1 | 79.6% | 115% | 86.3% | 78.5% | 72% | 60.1% | 102% | 98.9% | 84.1% |
| CN(C)c1ccc(/C=C/c2nc3ccccc3c(=O)n2CC(=O)Nc2ccc(Cl)cc2)cc1 | 75.1% | 26.6% | 68.8% | 61.9% | 27.9% | 56.8% | 68% | 55.1% | 31.3% |
| Clc1ccc2c(N/N=C/c3c[nH]c4ccc(Br)cc34)ccnc2c1 | -54.6% (active) | -79.5% (active) | -77.3% (active) | 2.03% (active) | -56.8% (active) | -10.3% (active) | -92.5% (active) | -81.7% (active) | -94.2% (active) |
| COc1ccc(-c2nc(Nc3ccccc3S(N)(=O)=O)c3ccccc3n2)cc1 | 35.7% | 85.8% | 34.1% | 8.47% (active) | 9.02% (active) | -42.9% (active) | 12% | 6.25% (active) | -13.4% (active) |
| CCOC(=O)CNC(=O)CN(Cc1ccccc1)C(=O)[C@@]1(C)CCC[C@]2(C)[C@H]3C[C@H]4C(C(C)C)=C[C@]3(CC[C@H]21)[C@@H]1C(=O)OC(=O)[C@@H]14 | 67.4% | 76.2% | 78.5% | 79.4% | 30.7% | 37.4% | 69.6% | 53% | 48.9% |
| COc1ccc(N(C)c2cc(C#N)nc3ccccc23)cc1N | 20.8% | 94.1% | -22.4% (active) | 19% | 9.87% (active) | 6.17% (active) | 7.99% (active) | 9.27% (active) | 3.98% (active) |
| CC1(C)CC[C@]23CC[C@]4(C)[C@H](CC[C@@H]5[C@@]6(C)CC[C@H](N)C(C)(C)[C@@H]6CC[C@]54C)[C@H]2[C@H]1OC3=O | -78.2% (active) | -97.7% (active) | -96.2% (active) | -73.7% (active) | -80.1% (active) | -98.9% (active) | -92.2% (active) | -86.6% (active) | -95.6% (active) |
| COc1cc2c(c(OC)c1OC)C(=O)CC(c1cccc(NC(=O)c3cccc(N)c3)c1)O2 (configuration not stated) | 35.5% | 63.8% | 77.4% | 94.1% | 57.8% | 65.4% | 114% | 72.2% | 65.6% |
| O=C(Nc1cccc(C(F)(F)F)c1)c1cncc(C#Cc2cnc3cccnn23)c1 | 13.5% | 15.4% | 25.6% | 34.3% | 8.36% (active) | 15.4% | 46.9% | 7.46% (active) | 47.8% |
| Cc1ccc(CSc2nc(Cl)c(C#N)c(-c3ccc(F)cc3)n2)cc1 | 31.3% | 56.4% | 99.7% | 62.8% | 72.9% | 59.3% | 87.8% | 72.2% | 80.3% |
